S2 tox: Viability Counterscreen for Primary qHTS for Inhibitors of ATXN expression; S2 cells (HEK-293 line with an ATXN2-luciferase reporter) viability, CellTiter-Fluor protease fluorescence, 24 h; Potency, µM (series often up to 56.7 µM), actives largely listed as cytotoxic; 400,000 compounds, 0.49% hits; AID 651635, 2014; further: nearly all actives have a fitted effect of over 40% in size
HepG2 viability: qHTS for Inhibitors of TGF-b: Cytotox Counterscreen | HepG2 CAGA-GFP viability, ATP luminescence, 18 h | Potency, µM (doses to about 46.1 µM), usual class: cytotoxic | 410,000 compounds, 0.76% hits
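HepG2 CAGA-GFP cells (1000/well, DMEM with 1% FBS) received compound, then TGF-beta at 500 pg/mL final, and were incubated 18 hours at 37 degrees C. Viability was read by CellTiter-Glo luminescence. Media-only wells were set as complete cell-killing and DMSO as no toxicity.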
CtBP-E1A inh: qHTS Assay for Inhibitors of the CtBP/E1A Interaction. CtBP / adenovirus E1A interaction (AlphaScreen). AlphaScreen GST-E1A/His-CtBP binding, 1536-well; stronger effect = lower value. activity change, % (test concentration not listed). 340,000 compounds, 0.49% hits. AID 651724, 2012; in the data active means activity change below about -65%; inconclusive means mostly about -30% to -63%
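Steps: dispense buffer (Tris pH 8.0, NaCl 300 mM, TCEP 1 mM, BSA, Tween 20); add 5X protein mix (GST-E1A, His-CtBP, 125 nM each); pin 23 nL compound; 2 h at 37 °C, dark; add 5X beads (50 ug/mL); 1 h; read.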
ATXN2 expr inh: Primary qHTS for Inhibitors of ATXN expression | 360,000 compounds, 0.72% hits | Potency, µM (titrated, usually from 57 µM), most hits filed as inhibitors | HEK-293 ATXN2-luciferase reporter, luminescence, 24 h; further: nearly all actives have a fitted effect of over 55% in size
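ATXN2-luciferase reporter cells (luciferase flanked by upstream and downstream ATXN2 gene portions) were treated 24 h at 37 °C with compounds at up to 57 uM. SteadyGlo luminescence gave expression; GF-AFC fluorescence gave viability.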
TGFb inhibitor: qHTS for Inhibitors of TGF-b. Potency, µM (series often up to 46.1 µM), hits mostly inhibitors. HepG2 CAGA-GFP TGF-b/SMAD3 reporter, GFP fluorescence, 18 h; TGF-beta stimulated, 500 pg/mL final. 410,000 compounds, 1.2% hits; further: nearly all actives have a fitted effect of over 65% in size
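Using HEPG2 CAGA-GFP reporter cells at 1000 cells/well, we pinned test compounds, stimulated with recombinant TGF-beta (500 pg/mL final) and measured total well GFP after 18 h.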
Six1-Eya2 inh: qHTS Assay for Inhibitors of the Six1/Eya2 Interaction. Homeobox protein SIX1 (Homo sapiens) + Protein phosphatase EYA2 (Homo sapiens), …. AlphaScreen GST-Six1/His-Eya2 binding, biochemical; stronger effect = lower value. activity change, % (no concentration beside the values). 360,000 compounds, 0.56% hits. AID 651725, 2012; in the data active means activity change below about -65%; inconclusive means mostly about -30% to -63%
Target sequence (O00167 whole entry, looked up): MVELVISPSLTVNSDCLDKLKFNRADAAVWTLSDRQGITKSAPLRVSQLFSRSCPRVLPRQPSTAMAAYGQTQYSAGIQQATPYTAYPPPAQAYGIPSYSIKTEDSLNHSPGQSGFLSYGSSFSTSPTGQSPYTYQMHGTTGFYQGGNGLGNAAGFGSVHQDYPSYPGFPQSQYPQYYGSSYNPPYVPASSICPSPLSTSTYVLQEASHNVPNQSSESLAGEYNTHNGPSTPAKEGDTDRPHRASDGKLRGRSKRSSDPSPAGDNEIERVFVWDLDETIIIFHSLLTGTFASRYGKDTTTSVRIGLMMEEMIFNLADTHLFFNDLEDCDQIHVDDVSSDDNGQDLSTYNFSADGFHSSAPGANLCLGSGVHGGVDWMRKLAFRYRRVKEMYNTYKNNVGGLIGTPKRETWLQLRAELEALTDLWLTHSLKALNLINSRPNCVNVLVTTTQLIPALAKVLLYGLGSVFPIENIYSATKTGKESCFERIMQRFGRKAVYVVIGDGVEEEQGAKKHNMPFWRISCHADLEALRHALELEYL
Target sequence (Q15475 whole entry, looked up): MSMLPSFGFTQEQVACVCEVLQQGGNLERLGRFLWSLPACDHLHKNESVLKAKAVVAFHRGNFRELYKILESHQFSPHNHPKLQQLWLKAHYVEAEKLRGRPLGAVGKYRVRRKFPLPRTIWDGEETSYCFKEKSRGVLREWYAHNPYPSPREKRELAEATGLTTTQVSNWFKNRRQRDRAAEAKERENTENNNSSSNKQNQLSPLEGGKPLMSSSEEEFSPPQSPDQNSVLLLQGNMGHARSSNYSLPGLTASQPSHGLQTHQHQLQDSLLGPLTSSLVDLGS
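GST-Six1 + His-Eya2 (5X stock: 250/500 nM); Tris pH 8.0, 300 mM NaCl, 0.05% BSA, 0.02% Tween 20; GSH donor/Ni acceptor beads; 1 h 37 °C dark; AlphaScreen readout.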
Large screens that a line does not name were inactive; ! = not confirmed by another sample. In the library only some 2.8% were active in any assay of this set; here they are far more common. Unless noted, the call rests on the fitted dose curve; in most records, active means well fitted curve in the direction sought with a large enough effect; inconclusive means small, poorly fitted or top-dose-only effect, or another doubt; inactive means no such curve, though single readings can be large; an effect the other way counts as inactive or inconclusive.

Cc1ccc(C)c(-n2nnc3ccccc3c2=O)c1	none (no result: ATXN2 expr inh)
O=C(Nc1nnc(-c2ccc3c(c2)OCCO3)o1)c1ccc(Cc2ccccc2)cc1	S2 tox 25µM, ATXN2 expr inh inconclusive, TGFb inhibitor inconclusive
COc1cccc(CN2CCCC(c3nc(-c4ccncc4)ncc3-c3ccccc3C)C2)c1O (stereo not drawn)	none (no result: HepG2 viability, CtBP-E1A inh, ATXN2 expr inh, TGFb inhibitor, Six1-Eya2 inh)
COc1ccc(OCC(=O)c2c[nH]c3ccccc23)cc1	none
Cc1ccc(C(C)(C)C)cc1S(=O)(=O)Nc1cccc(C(=O)N2CCN(c3ccccn3)CC2)c1	TGFb inhibitor 28µM
COc1cc(OC)c(NC(=O)c2noc3c2CSc2ccccc2-3)cc1Cl	none (no result: S2 tox, CtBP-E1A inh, ATXN2 expr inh, Six1-Eya2 inh)
CCNC(=O)c1cc2c(-c3cc(OCCN4CCCC4)c(Cl)cc3Cl)nc(N)nc2s1	ATXN2 expr inh 1.4µM (no result: S2 tox, HepG2 viability, CtBP-E1A inh, TGFb inhibitor, Six1-Eya2 inh)
CC(C)c1ccc(Nc2ncnc3onc(-c4ccc(F)cc4)c23)cc1	none (no result: CtBP-E1A inh, Six1-Eya2 inh)
Nc1c(C(=O)NCc2ccccc2)c2nc3ccccc3nc2n1CCCN1CCOCC1	HepG2 viability 18µM, TGFb inhibitor inconclusive (no result: S2 tox, CtBP-E1A inh, ATXN2 expr inh)
CCOc1ccc(N2CC(NC(=O)c3ccc(S(=O)(=O)N4CCCCC4)cc3)CC2=O)cc1 (stereo not drawn)	none (no result: S2 tox, CtBP-E1A inh, ATXN2 expr inh, Six1-Eya2 inh)
COc1ccc(CCNC(=O)c2ccc3c(c2)OCCO3)cc1	S2 tox inconclusive
COc1ccc2c(c1)CCc1cnc(-n3ncc(C(=O)N(C)CCc4ccccn4)c3C)nc1-2	none (no result: HepG2 viability, CtBP-E1A inh, ATXN2 expr inh, TGFb inhibitor, Six1-Eya2 inh)
O=C(NNC(=O)c1ccc(CNS(=O)(=O)c2ccc(F)c(Cl)c2)cc1)c1ccccc1	none (no result: S2 tox, HepG2 viability, CtBP-E1A inh, TGFb inhibitor, Six1-Eya2 inh)
Cc1ccc(NC2=C(NCCO)C(=O)c3ccccc3C2=O)cc1	CtBP-E1A inh inconclusive, TGFb inhibitor inconclusive, Six1-Eya2 inh inconclusive
COc1cccc2sc(Nc3nnc(-c4ccc(F)cc4)o3)nc12	HepG2 viability 13µM, ATXN2 expr inh inconclusive (no result: S2 tox)
Clc1ccc(-c2cn3nc4c(nc3n2)CCCC4)cc1	ATXN2 expr inh 14µM (no result: S2 tox)
CCCCC(=O)NC(c1ccco1)c1cc(Cl)c2cccnc2c1O (stereo not drawn)	ATXN2 expr inh inconclusive, TGFb inhibitor inconclusive, Six1-Eya2 inh inconclusive (no result: S2 tox, CtBP-E1A inh)
COc1ccc(C2/C=C\CN(C(=O)C3CC3)C(C)C(=O)N2Cc2ccc(F)cc2)cc1 (stereo not drawn)	TGFb inhibitor inconclusive (no result: S2 tox, CtBP-E1A inh, ATXN2 expr inh, Six1-Eya2 inh)
Cc1cc(C)c2c(=O)n3c(nc2c1)C(Cc1ccccc1)NC(=O)c1cccnc1-3 (stereo not drawn)	S2 tox 10µM, TGFb inhibitor inconclusive
NC(=O)c1sc2nc3c(c(-c4ccco4)c2c1N)CCC3	TGFb inhibitor inconclusive, Six1-Eya2 inh -70.7
Oc1ccc2ccccc2c1-c1sc(Nc2ccccc2)n[n+]1-c1ccc(F)cc1	none
COC(=O)c1c(N)n(CCCN2CCOCC2)c2nc3ccccc3nc12	none
CC(C)C(=O)NC(c1ccccc1)c1cc([N+](=O)[O-])c2cccnc2c1O (stereo not drawn)	CtBP-E1A inh -90.9, ATXN2 expr inh inconclusive, Six1-Eya2 inh -89.7
Cc1cccc(NC2=C(NC(=O)c3ccccc3)C(=O)c3ccccc3C2=O)c1	S2 tox inconclusive, CtBP-E1A inh inconclusive, ATXN2 expr inh inconclusive, TGFb inhibitor inconclusive, Six1-Eya2 inh inconclusive
COc1ccc(-c2nc3ccc(NS(C)(=O)=O)cc3o2)cc1	none (no result: CtBP-E1A inh, Six1-Eya2 inh)
COC(=O)c1ccc(OCC2c3cc(OC)c(OC)cc3CCN2C(=O)c2ccc(F)cc2)cc1 (stereo not drawn)	none (no result: CtBP-E1A inh, Six1-Eya2 inh)
CCOC(=O)c1ccc(N2C(=O)c3[nH]nc(-c4ccc(C)cc4)c3C2c2cccc(F)c2)cc1 (stereo not drawn)	S2 tox inconclusive, HepG2 viability 11.2µM, ATXN2 expr inh inconclusive, TGFb inhibitor inconclusive (no result: CtBP-E1A inh, Six1-Eya2 inh)
COc1ccc(SC[C@H](C)CN2CC[C@H](C(C)(C)C)CCC2=O)cc1	S2 tox inconclusive, HepG2 viability 20µM!, ATXN2 expr inh inconclusive, TGFb inhibitor inconclusive
CCCCCCCCCCCCCCCC(=O)OC[C@@H](NC(=O)C(Cl)Cl)[C@H](O)c1ccc([N+](=O)[O-])cc1	none (no result: HepG2 viability, CtBP-E1A inh, TGFb inhibitor, Six1-Eya2 inh)

Screening results as filed in PubChem.
